Measurements: PubChem BioAssay (NCATS)
Where “and” joins values, the source holds several entries; their conditions need not be identical. Identical values can stand only once. Records with an inconclusive call do not appear. Calls of active or inactive are those of the source. Calls come from the whole dose curve; as a rule, active = well fitted curve in the direction sought with a large enough effect; inconclusive = small, poorly fitted or top-dose-only effect, or another doubt; inactive = no such curve, though single readings can be large; an effect the other way counts as inactive or inconclusive.

Key:
[1] = Viability qHTS for spleen associated tyrosine kinase inhibitor (SYKi) drug resistant MV4-11 cells (AID 1963824); note: nearly all actives have a fitted effect of over 35% in size
Method in brief: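 SYK inhibitor-resistant MV4-11 AML cells, 500 per well, added to predispensed compounds and incubated 72 hr at 37 C, 5% CO2. Viability measured by CellTiter-Glo luminescence after 10 min at room temperature.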

[2] = Quantitative highthroughput screen to assess conditional lethalithy of NOMO1 cells grown in Human Plasma-Like Medium with dialyzed fetal bovine serum (HPLM+ds) (AID 1963878); note: nearly all actives have a fitted effect of over 35% in size;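 for Viability: 100% = DMSO wells and 0% = empty wells on each plate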
Method in brief: (§1)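 Each medium arm—HPLM with 10% dialyzed FBS, or RPMI1640 with 5 mM glucose and 10% untreated or dialyzed FBS—was screened against an 11-point, 3-fold compound titration for 48 h at 37 °C, with CellTiter-Glo luminescence as endpoint.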

[3] = Quantitative highthroughput screen to assess conditional lethalithy of SEM cells grown in RPMI1640 with unreated serum (RPMI+s) (AID 1963883); note: nearly all actives have a fitted effect of over 35% in size;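 for Viability: 100% = DMSO wells and 0% = empty wells without cells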
Method in brief: as §1

[4] = Quantitative highthroughput screen to assess conditional lethalithy of SEM cells grown in RPMI1640 with dialyzed fetal bovine serum (RPMI+ds) (AID 1963884); note: nearly all actives have a fitted effect of over 35% in size;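 for Viability: series mostly up to about 46 µM; 100% = DMSO control wells and 0% = empty wells without cells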
Method in brief: as §1

[5] = Cellular viability qHTS for adrenocortical cancer (ACC) cell line SW-13 (AID 1963989); conditions: SW-13 ACC cells viability, CellTiter-Glo, 48 h; activity (max response): active compounds read low; note: nearly all actives have a fitted effect of over 65% in size;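 for activity (max response): cells grown in serum-free medium with ITS supplement; % is set by controls: 0 for no effect and ±100 for the full control effect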
Method in brief: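 SW-13 cells in ITS-supplemented serum-free DMEM were plated overnight, then exposed for 48 h at 37C to compound titrations (up to 46 uM final). Viability was read by CellTiter-Glo luminescence; four-parameter logistic fits gave IC50 and efficacy.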

[6] = Cellular viability qHTS for adrenocortical cancer (ACC) cell line NCI-H295R (AID 1963990); note: nearly all actives have a fitted effect of over 60% in size
Method in brief: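 Luminescent ATP read-out (CellTiter-Glo, 20 min RT) after 48 h drug exposure of NCI-H295R cells; a titration up to 46 uM final. Data normalized to doxorubicin (100% inhibition) and DMSO (0%); 4-parameter fit gives IC50, max response.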

[7] = Quantitative highthroughput screen to assess conditional lethalithy of NOMO1 cells grown in RPMI1640 with dialyzed fetal bovine serum (RPMI+ds) (AID 1963877); note: nearly all actives have a fitted effect of over 30% in size;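 for Viability: series mostly up to about 46 µM; 100% = DMSO control wells and 0% = empty wells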
Method in brief: as §1

[8] = Quantitative highthroughput screen to assess conditional lethalithy of P12 Ichikawa cells grown in Human Plasma-Like Medium with dialyzed fetal bovine serum (HPLM+ds) (AID 1963879); conditions: Potency: viability; note: nearly all actives have a fitted effect of over 35% in size; for Viability: series mostly up to about 46 µM
Method in brief: as §1

[9] = Quantitative highthroughput screen to assess conditional lethalithy of P12 Ichikawa cells grown in RPMI1640 with dialyzed fetal bovine serum (RPMI+ds) (AID 1963880); conditions: Potency: P12-Ichikawa viability; note: nearly all actives have a fitted effect of over 35% in size;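 for Viability: 100% = DMSO wells and 0% = empty wells on each plate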
Method in brief: as §1

[10] = Quantitative highthroughput screen to assess conditional lethalithy of P12 Ichikawa cells grown in RPMI1640 with untreated serum (RPMI+s) (AID 1963881); conditions: Potency: viability; note: nearly all actives have a fitted effect of over 35% in size;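 for Viability: series mostly up to about 46 µM; 100% = DMSO wells and 0% = empty wells without cells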
Method in brief: as §1

[11] = Quantitative highthroughput screen to assess conditional lethalithy of SEM cells grown in Human Plasma-Like Medium with dialyzed fetal bovine serum (HPLM+ds) (AID 1963882); note: nearly all actives have a fitted effect of over 35% in size; for Viability: series mostly up to about 46 µM
Method in brief: as §1
Potency is the fitted concentration of half-maximal effect.

CN(C)c1ccc2cc(C(=O)N[C@@H](CCCN=C(N)CCl)C(=O)NCc3ccccc3)ccc2c1
inactive: activity (max response) [5] -6.76% | Potency [6]
active: Potency [1] 4.68 µM | Potency [2] 23.5 µM | Potency [3] 26.4 µM | Potency [4] 26.4 µM

CC(C)OC(=O)OCOP(=O)(CO[C@H](C)Cn1cnc2c(N)ncnc21)OCOC(=O)OC(C)C
active: Potency [1] 9.44 µM | Potency [7] 23.5 µM
inactive: Potency [8] | Potency [9] | Potency [6]

CN(C)CCCN=c1c2ccccc2n(C)c2[nH]c(=O)n(C)c(=O)c12
active: Potency [1] 8.33 µM | Potency [7] 20.9 µM | Potency [8] 26.4 µM | Potency [9] 18.7 µM | Potency [10] 18.7 µM | Potency [11] 11.8 µM | Potency [3] 10.5 µM | Potency [4] 9.35 µM | Potency [5] 25.1 µM | Potency [6] 28.2 µM

C[C@H](c1ccc(F)cc1CCCC(=O)O)N(c1cc(F)ccc1F)S(=O)(=O)c1ccc(Cl)cc1
active: Potency [1] 18.6 µM
inactive: Potency [7] | Potency [2] | Potency [8] | Potency [9] | activity (max response) [5] -23.1% | Potency [6]

CCN(CC)CCCCNc1ncc2c(n1)N(C)C(=O)N(c1c(Cl)c(OC)cc(OC)c1Cl)C2
active: Potency [1] 14.8 µM | Potency [2] 26.4 µM | Potency [11] 14.8 µM | Potency [3] 13.2 µM | Potency [4] 14.8 µM | Potency [5] 25.1 µM

O=C(O)CCNc1cc(N2CCc3ccccc3CC2)nc(-c2ccccn2)n1
inactive: Potency [1] | Potency [7] | Potency [8] | Potency [11] | Potency [3] | Potency [4] | activity (max response) [5] 0.209% | Potency [6]

CNC(=O)c1cc(Oc2ccc(NC(=O)Nc3ccc(Cl)c(C(F)(F)F)c3)c(F)c2)ccn1
inactive: Potency [7] | Potency [9]
active: Potency [1] 291 nM and 590 nM | Potency [3] 0.372 µM | Potency [4] 0.332 µM | Potency [5] 3.98 µM | Potency [6] 7.08 µM

Cc1ccnc2c1NC(=O)c1cccnc1N2C1CC1
active: Potency [7] 2.09 µM
inactive: Potency [1] | Potency [8] | Potency [9] | Potency [10] | Potency [11] | Potency [3] | Potency [4] | activity (max response) [5] -0.191% | Potency [6]

COCCOc1ccc2c(c1)ncn2-c1ccc2cccc(N3CCC(N)CC3)c2n1
active: Potency [1] 11.6 nM and 16.6 nM | Potency [7] 18.7 µM | Potency [2] 14.8 µM | Potency [3] 0.0935 µM | Potency [4] 0.0264 µM | Potency [5] 25.1 µM | Potency [6] 12.6 µM

CCS(=O)(=O)Nc1ccc2[nH]c(O)c(C(=Nc3ccc(CN4CCCCC4)cc3)c3ccccc3)c2c1
active: Potency [1] 0.0332 µM | Potency [7] 0.833 µM | Potency [2] 4.69 µM | Potency [11] 0.0743 µM | Potency [3] 0.0935 µM | Potency [5] 3.55 µM | Potency [6] 1.26 µM

CCOC(=O)[C@@]1(CCCCCCOc2ccc(Cl)cc2)CO1
active: Potency [1] 20.9 µM | Potency [3] 11.7 µM
inactive: Potency [2]

CN1CCc2c(n(Cc3ccc(C(=O)NO)cc3)c3ccccc23)C1
inactive: Potency [7]
active: Potency [1] 18.6 µM | Potency [3] 23.5 µM | Potency [6] 25.1 µM

Nc1nccc(Oc2ccc(NC(=O)c3c[nH]cc(-c4ccc(F)cc4)c3=O)cc2F)c1Cl
active: Potency [1] 0.0291 µM | Potency [2] 20.9 µM | Potency [9] 26.4 µM | Potency [3] 0.59 µM | Potency [6] 10 µM

O=C(O)c1ccc(Nc2ncc3c(n2)-c2ccc(Cl)cc2C(c2c(F)cccc2F)=NC3)cc1
active: Potency [1] 0.206 µM | Potency [7] 0.662 µM | Potency [2] 0.59 µM | Potency [8] 1.18 µM | Potency [10] 0.935 µM
inactive: activity (max response) [5] -30%

CCN1CCN(Cc2ccc(-c3cc4c(N[C@H](C)c5ccccc5)ncnc4[nH]3)cc2)CC1
active: Potency [1] 1.86 µM | Potency [2] 20.9 µM | Potency [11] 16.6 µM | Potency [3] 14.8 µM | Potency [4] 18.7 µM | Potency [5] 4.47 µM | Potency [6] 31.6 µM

O=c1[nH]c(=O)n(C2CCCO2)cc1F (stereo not given)
inactive: Potency [7] | Potency [2] | Potency [8] | Potency [11] | activity (max response) [5] 4.88% | Potency [6]
active: Potency [1] 18.6 µM

c1ccc2c(Cc3c[nH]c4ccccc34)c[nH]c2c1
active: Potency [1] 20.9 µM | Potency [2] 20.9 µM | Potency [4] 20.9 µM

O=C(Nc1cccc2c(=O)cc(-c3nn[nH]n3)oc12)c1ccc(OCCCCc2ccccc2)cc1
inactive: Potency [1] | activity (max response) [5] 13.6%
active: Potency [2] 23.5 µM | Potency [3] 9.35 µM

CC(C)C(=O)Nc1ccc([N+](=O)[O-])c(C(F)(F)F)c1
inactive: Potency [11] | Potency [3] | activity (max response) [5] 15.5% | Potency [6]
active: Potency [1] 10.6 µM and 18.6 µM | Potency [8] 1.87 µM | Potency [9] 3.32 µM | Potency [10] 2.09 µM
